Among the data in PubChem BioAssay (NCATS) are activation, Potency and viability values, retold here.

For orientation: viability means a read-out of living cells in per cent, often relative to untreated cells.

The target in assay [1] is Cellular tumor antigen p53 (Homo sapiens) (UniProt P04637). Description: Primary qHTS for small molecule compounds that upregulate eGFP-tagged delta133p53alpha (in N-terminal) cells. (AID 2060322).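 For activation: series mostly up to about 56 µM; 0% = DMSO vehicle and 100% = reference activator.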 Note: nearly all actives have a fitted effect of over 75% in size. Note: potency is the fitted concentration of half-maximal effect. Particulars: NCI-H358 eGFP-delta133p53alpha fluorescence, 24 h; activation: active compounds read high. In outline:
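NCI-H358 cells pre-induced 24 h with 10 ng/ml doxycycline to express N-terminal eGFP-delta133p53alpha, then dosed 24 h at 37C without doxycycline; fixed, Hoechst-stained, GFP intensity by laser scanning cytometry, normalized to DMSO (0%) and 57.5 uM 5-azacytidine (100%).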
For orientation: Quantitative high-throughput screening tests each substance at several concentrations.

Assay [2] has the same target. Description: Primary qHTS for small molecule compounds that upregulate eGFP-tagged delta133p53alpha (in C-terminal) cells. (AID 2060324).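 Note: 0% = DMSO wells and 100% = 57.5 µM 5-azacytidine.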 In short, it runs like this: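 NCI-H358 cells with doxycycline-inducible D133p53a-eGFP (C-terminal tag), pre-induced 24 h with 100 ng/ml doxycycline, plated 800/well in doxycycline-free medium and treated 24 h at 37 °C with compound titrations. Cells were then fixed and Hoechst-stained, and GFP intensity was read by laser scanning cytometry.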

Assay [3] has as its target Aldehyde dehydrogenase, mitochondrial (Homo sapiens) (UniProt P05091). Description: qHTS for Inhibitors of the Aldehyde Dehydrogenase Family (ALDH2) Validation screens (AID 2061302; active = well fitted inhibition curve with a large enough effect; title and protocol of this record describe different tests; note: potency is the fitted concentration of half-maximal effect).
The target is the same in assay [4]. Kind of assay: qHTS for Inhibitors of the Aldehyde Dehydrogenase Family (ALDH2) Primary screen (AID 2061308).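 Note: plate controls were vehicle for no effect and reference inhibitor for full effect; nearly all actives have a fitted effect of over 55% in size.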
In assay [5] the target is Retinaldehyde dehydrogenase 3 (Homo sapiens) (UniProt P47895). Description: qHTS for Inhibitors of the Aldehyde Dehydrogenase Family (ALDH1A3) Validation screen (AID 2061312). Note: % is set by controls: 0 for no effect and ±100 for the full control effect; nearly all actives have a fitted effect of over 45% in size.
For assay [6] the target is unchanged. Kind of assay: qHTS for Inhibitors of the Aldehyde Dehydrogenase Family (ALDH1A3) Primary screen (AID 2061315).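 Note: plate controls were DMSO vehicle for no effect and reference inhibitor for full effect.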
The nature of assay [7]: BET inhibitor-based combinations targeting novel dependencies in MECOM-rearranged (r) AML: SET-2 cell line (AID 2202231).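 For viability: plate controls were DMSO treated cells for no effect and wells without cells for full effect.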 Note: nearly all actives have a fitted effect of over 35% in size. Note: potency is the fitted concentration of half-maximal effect. The settings on record: SET-2 AML cells viability, CellTiter-Glo luminescence, 48 h; viability: active compounds read low, concentration not given here. In short, it runs like this:
(§1)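 A 48 hr incubation preceded viability reading by CellTiter-Glo, with 15 min room-temperature development. Dose series had 11 points; normalization used DMSO and empty wells; AUC was computed and mean-centered per line as Z-AUC.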

Assay [8] in a line: BET inhibitor-based combinations targeting novel dependencies in MECOM-rearranged (r) AML: OCI-AML3 cell line (AID 2202232). Note: nearly all actives have a fitted effect of over 35% in size. Note: potency is the fitted concentration of half-maximal effect. Particulars: Potency: OCI-AML3 viability. In short, it runs like this: as §1
The nature of assay [9]: BET inhibitor-based combinations targeting novel dependencies in MECOM-rearranged (r) AML: HNT-34 cell line (AID 2202234). Note: potency is the fitted concentration of half-maximal effect; nearly all actives have a fitted effect of over 35% in size. In outline:
(§2)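 Each compound is tested in an 11-point concentration series against 500 seeded cells/well for 48 hr. The luminescent viability signal is normalized to DMSO and blank wells, then reduced to AUC and a cell-line-centred Z-AUC.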

A short description of assay [10]: BET inhibitor-based combinations targeting novel dependencies in MECOM-rearranged (r) AML: MV-4-11 cell line (AID 2202233). Note: potency is the fitted concentration of half-maximal effect; nearly all actives have a fitted effect of over 45% in size. In short, it runs like this: as §2
The nature of assay [11]: BET inhibitor-based combinations targeting novel dependencies in MECOM-rearranged (r) AML: AML-194 cell line (AID 2202237; note: nearly all actives have a fitted effect of over 40% in size; note: potency is the fitted concentration of half-maximal effect). In short, it runs like this:
as §1

The nature of assay [12]: BET inhibitor-based combinations targeting novel dependencies in MECOM-rearranged (r) AML: UCSD-AML1 cell line (AID 2202235).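 Note: series mostly up to about 46 µM; plate controls were DMSO vehicle wells for no effect and blank wells for full effect; nearly all actives have a fitted effect of over 40% in size.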 In outline:
as §2

Assay [13] is described as follows: BET inhibitor-based combinations targeting novel dependencies in MECOM-rearranged (r) AML: AML-191 cell line (AID 2202236;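 note: plate controls were vehicle wells for no effect and wells without cells for full effect; nearly all actives have a fitted effect of over 35% in size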). In short, it runs like this: as §1

Where “and” joins values, the source holds several entries; their conditions need not be identical. Equal entries are not always repeated. Results filed as inconclusive are left out. The source holds several records for some structures; these can differ, active in one and inactive in another. Values without a mark were called inactive. Calls of active or inactive are those of the source. Unless noted, calls come from the whole dose curve; as a rule, active = well fitted curve in the direction sought with a large enough effect; inconclusive = small, poorly fitted or top-dose-only effect, or another doubt; inactive = no such curve, though single readings can be large; an effect the other way counts as inactive or inconclusive.

Chain of Cellular tumor antigen p53 (Homo sapiens) (P04637 whole entry, looked up): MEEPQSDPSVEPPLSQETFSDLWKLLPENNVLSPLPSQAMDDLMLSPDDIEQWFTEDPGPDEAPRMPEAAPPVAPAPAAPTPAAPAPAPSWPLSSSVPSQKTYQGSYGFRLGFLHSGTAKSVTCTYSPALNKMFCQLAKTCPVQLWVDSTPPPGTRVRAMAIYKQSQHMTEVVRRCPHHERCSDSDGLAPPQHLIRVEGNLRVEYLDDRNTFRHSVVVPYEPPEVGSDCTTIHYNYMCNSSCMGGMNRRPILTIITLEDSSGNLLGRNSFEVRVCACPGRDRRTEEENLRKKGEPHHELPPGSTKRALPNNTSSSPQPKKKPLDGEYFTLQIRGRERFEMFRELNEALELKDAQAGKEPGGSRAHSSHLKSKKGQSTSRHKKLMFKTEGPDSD

For `CN1CCC(c2c[nH]c3ccc(O)cc23)CC1`, the activation in assay [1] was -20.9%. The Potency entry in assay [2] and in [3] was “inactive” throughout.
For `NC(Cc1cc(O)c(O)cc1O)C(=O)O` (stereo not given), in assay [1], the activation is -19.2%. For the same compound, in [2], the Potency result is “inactive”.
Regarding `Nc1ccc([N+](=O)[O-])cc1`, the activation in [1] is 28.8%.
For the compound `CC[C@@H](CO)NC(=O)[C@@H]1C=C2c3cccc4[nH]cc(c34)C[C@H]2N(C)C1`, the activation in [1] was -0.565% and -21.9%. The Potency entry in assay [2] was “inactive”.
Regarding `C[C@@H]1O[C@@H](O[C@@H]2C=C3CC[C@@H]4[C@@H](CC[C@]5(C)[C@H](c6ccc(=O)oc6)CC[C@@]45O)[C@@]3(C)CC2)[C@H](O)[C@H](O)[C@H]1O`, the activation in assay [1] is -11.3%.
As to `COc1ccccc1N1CCNCC1`, the activation in assay [1] was -15.9% and 0.526%. In addition, the Potency entry in assay [2] and in assay [3] was “inactive” in each case.
For the compound `CC1=NN=C(c2ccc(N)cc2)c2cc3c(cc2C1)OCO3`, in assay [1], the Potency was 9.68 µM (active) and the activation was 6.58%. The Potency in assay [3] is 8.91 µM (active).
As to `O=c1[nH]c2ccccc2n1C1CCN(CCCC(c2ccc(F)cc2)c2ccc(F)cc2)CC1`, the Potency in assay [1] is 26.9 µM (active). Moreover, the activation in assay [1] is -35.4%. The Potency result in [3], in [4], in assay [5] and in [6] was “inactive” throughout.
`CCOC(=O)CC(SP(=S)(OC)OC)C(=O)OCC` (stereo not given): in assay [1], the activation is -9.21% and 9.21%.
Still for that read-out and setting: the figure for `CC1(C)CC/C(=C/c2ccc(Cl)cc2)C1(O)Cn1cncn1` (stereo not given) is 2.51%; for `CCC(COC(=O)c1cc(OC)c(OC)c(OC)c1)(c1ccccc1)N(C)C` (stereo not given) it is -7.34%.
Still for that read-out and setting: the figure for `Oc1ccccc1-c1ccccc1` is 10%.
Same read-out and setting: next, `COc1ccc(C(c2ccc(OC)cc2)C(Cl)(Cl)Cl)cc1`: -10.7%; `CCC1(c2ccccc2)CCC(=O)NC1=O` (stereo not given): 4.18%; `COP(=S)(OC)Oc1ccc(S(=O)(=O)N(C)C)cc1`: 5.86%.
Take `CN1C(=O)CN=C(c2ccccc2)c2cc(Cl)ccc21`: in [1], the activation was -7.34%.
With `Clc1ccc(CCC(Cn2ccnc2)Sc2c(Cl)cccc2Cl)cc1` (stereo not given), the activation in assay [1] is 18.6% and -21.6%.
In the case of `Cn1cc(C2=C(c3cn(C4CCN(Cc5ccccn5)CC4)c4ccccc34)C(=O)NC2=O)c2ccccc21`, the Potency was 21.7 µM (active) in [1] and 5.25 µM (active) in assay [9]. For the same compound, in assay [1], the activation was 38.7%. Also, the viability in assay [7] was 103%. Besides, the Potency entry in assay [8] is “inactive”.
Turning to `CN1CCN(c2ccc([N+](=O)[O-])c3no[n+]([O-])c23)CC1`, in [1], the Potency was 21.3 µM (active) and the activation is 8.01%. In addition, the Potency entry in [6] was “inactive”. In [8], the Potency is 9.34 µM (active).
Consider `C[C@]12CCC(=O)C=C1CC[C@@H]1[C@@H]2CC[C@]2(C)C(=O)CC[C@@H]12`, for which the activation in [1] is 7.34%.
As for `CO[C@H]1CC=C2CCN3CCC4=C(CC(=O)OC4)[C@]23C1`, the activation in assay [1] is -25.9%. In assay [2], the Potency entry is “inactive”.
Take `N=C(N)c1ccc(CS(=O)(=O)F)cc1`: the activation in assay [1] was 3.92%. The Potency result in assay [2] and in assay [3] was “inactive” throughout.
Turning to `C[C@@H]1CC[C@@]2(OC1)O[C@H]1C[C@H]3[C@@H]4CC=C5C[C@@H](O[C@@H]6O[C@H](CO)[C@@H](O[C@@H]7O[C@@H](C)[C@H](O)[C@@H](O)[C@@H]7O)[C@H](O)[C@@H]6O[C@@H]6O[C@@H](C)[C@H](O)[C@@H](O)[C@@H]6O)CC[C@]5(C)[C@@H]4CC[C@]3(C)[C@@H]1[C@H]2C`, the activation in [1] was 15.2%.
The same measure, in the same setting: the figure for `CN(C)CCc1c[nH]c2cccc(OP(=O)(O)O)c12` is -1.69%; for `CC(C)N[C@@H]1CCn2c(=O)[nH]c3cccc(c32)[C@@H]1O` it is 13.7%.
In the case of `NCCc1ccc(S(=O)(=O)F)cc1`, the activation in [1] was -21.4%. In addition, the Potency entry in assay [2] and in [3] was “inactive” each time.
For `ClCCCN1CCN(c2cccc(Cl)c2)CC1`, the activation in assay [1] is -2.82%.
In the case of `CCN1CCN(C(=O)Cc2ccc(Nc3ncc(F)c(Nc4ccc(C(=O)Nc5ccccc5Cl)cc4)n3)cc2)CC1`, the Potency in assay [1] was 4.78 µM (active); in assay [7], 5.25 µM (active); in assay [8], 2.95 µM (active); in assay [10], 1.48 µM (active); in assay [11], 7.42 µM (active). For the same compound, the activation in assay [1] was 33.8%. Moreover, the Potency entry in assay [4] and in assay [6] was “inactive” throughout.
As for `c1ccc2c(c1)Nc1ccccc1S2`, in assay [1], the activation was 13% and 14.2%.
With `CCN(CC)CCc1c[nH]c2ccccc12`, the activation in assay [1] was -8.47%.
Same read-out and setting: the figure for `CC1Sc2c(C(=O)O)c(=O)c3cc(F)c(N4CCNCC4)cc3n21` (stereo not given) is -8.47%.
As to `OCc1cnc[nH]1`, the activation in assay [1] is -9.48%. For the same compound, the Potency result in assay [2] and in assay [3] was “inactive” each time.
As for `COc1ccc2c(c1OC)CN1CCc3cc4c(cc3C1C2)OCO4` (stereo not given), in [1], the Potency is 34.3 µM (active) and the activation is 26.6%.
`Nc1cc2c(ncn2CCOCP(=O)(O)O)c(=O)[nH]1`: the activation in [1] is -41.7%. The Potency result in assay [2] and in assay [3] was “inactive” throughout.
`COc1cccc2c1[C@]13CCN(CC4CC4)[C@H](C2)[C@]1(OC)CCC(=O)C3`: the activation in assay [1] is -12%.
With `CC[C@@H](CO)NC(=O)[C@@H]1C=C2c3cccc4c3c(cn4C)C[C@H]2N(C)C1`, the activation in assay [1] is -3.95% and -69.3%. Moreover, the Potency entry in [2] was “inactive”.
As to `CN(C)[C@@H]1C(=O)C(C(N)=O)=C(O)[C@@]2(O)C(=O)C3=C(O)c4c(O)cccc4[C@@](C)(O)[C@H]3C[C@@H]12`, in [1], the Potency is 21.9 µM (active). Further, in [1], the activation was -14.3%. Also, the Potency entry in assay [8], in [12], in assay [13] and in assay [11] was “inactive” in each case.
In the case of `NCCc1c[nH]c2ccc(O)cc12`, the activation in [1] was -1.52%. For the same compound, the Potency entry in [2] and in assay [3] was “inactive” in each case.
For the compound `Cc1o[nH]c(=O)c1CC(N)C(=O)O` (stereo not given), in assay [1], the activation is 16.8%. Further, the Potency result in [2] and in assay [3] was “inactive” in each case.
On to `N#C/C(=C/c1ccc(O)c(O)c1)C(N)=S`, for which the activation in assay [1] is -33.2%. For the same compound, the Potency entry in [2] is “inactive”.
Regarding `NC(CCCCCP(=O)(O)O)C(=O)O` (stereo not given), the activation in [1] was -10.2%. Besides, the Potency entry in assay [2], in assay [3] and in assay [5] was “inactive” each time.
For the compound `Cc1[nH]c2ccc(O)cc2c1CCN`, in assay [1], the activation is -25.5%. The Potency result in assay [2], in [3] and in [5] was “inactive” in each case.
Regarding `O=S1(=O)N(CCN2CC=C(c3c[nH]c4cc(F)ccc34)CC2)c2cccc3c2N1CCC3`, in assay [1], the activation is 24.1%. For the same compound, the Potency result in assay [2], in assay [3] and in [5] was “inactive” throughout.
